Data: PubChem BioAssay (NCI)
The panel holds about 79,000 compounds, 15% with a hit somewhere; the sample as a whole holds those more often. Unmarked numbers belong to inactive results. Calls of active or inactive are those of the source. Rule as the data show it: active = growth inhibition above about 70%; inactive = the rest.

Test: NCI Yeast Anticancer Drug Screen. Data for the CLN2oe strain (AID 163);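 also: 0% = growth of vehicle-only control cultures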
Conditions: S. cerevisiae CLN2oe strain, hits give high values
Description: Growth inhibition of yeast strains with defined genetic alterations is measured as a screen for potential anti-cancer activity. Selected strains with alterations in DNA damage repair or cell cycle control were exposed to compounds and growth inhibition was measured relative to vehicle treated controls. The strain used in this assay is CLN2oe

| SMILES | growth inhibition (at 1.2 µM) [%] | growth inhibition (at 3.7 µM) [%] | growth inhibition (at 11.0 µM) [%] | growth inhibition (at 33.0 µM) | growth inhibition (at 100.0 µM) |
| --- | --- | --- | --- | --- | --- |
| S=c1cn[nH]c2ccc(Br)cc12 | -4 | -4 | -5 | 40% | 76% (active) |
| S=C(S)NCC1CCC(CNC(=S)S)CC1 (stereo not given) | 0 | 12 | 13 | 18% | 70% (active) |
| C=C(C)[C@@H]1CCc2c(O)c(O)c(=O)cc(C)c2C1 | 2 | 20 | 33 | 90% (active) | 99% (active) |
| O=C(CNS(=O)(=O)Cc1ccccc1)NNc1ccccc1 | 5 | 5 | 24 | 39% | 39% |
| COC(=O)c1cccc(C)c1C(=O)c1c(C)cc(C)cc1C | 3 | 2 | 2 | 11% | 42% |
| c1ccc(N2N=C3N(c4ccccc4)C2N3c2ccccc2)cc1 | -12 | -7 | -10 | 51% | 92% (active) |
| CC(C)(O)c1ccccc1C(c1ccccc1)c1ccccc1 | 1 | -1 | 3 | 9% | 17% |
| COc1cc(N)ccc1Nc1c2ccccc2nc2ccccc12 | 29 | 11 | 6 | 29% | 81% (active) |
